Screening results as filed in PubChem.
PAFAH1B3 FP inh = PAFAH1B3 enzyme inhibitors, primary screen, biochemical, fluorescence polarization, human. Platelet-activating factor acetylhydrolase IB subunit alpha1 (Homo sapiens), Q15102. recombinant PAFAH1B3, FP-rhodamine probe. inhibition, % at 3.39 µM. 0.28% of 340,000 active;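 active = inhibition above the screen-wide average of all tested compounds plus 3 SD, cut at about 25% in these data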;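 note: 0% = enzyme with DMSO only and 100% = wells lacking PAFAH1B3 protein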
PAFAH2 FP inh = PAFAH2 enzyme inhibitors, primary screen, biochemical, fluorescence polarization, human. Platelet-activating factor acetylhydrolase 2, cytoplasmic (Homo sapiens), Q99487. recombinant PAFAH2, FP-rhodamine activity probe. inhibition, % at 3.39 µM. 0.99% of 340,000 active;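 active = inhibition above the mean over all tested compounds plus 3 SD, cut at about 30% in these data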;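 note: inhibitors block probe labeling of enzyme so polarization drops; 0% = enzyme with DMSO and 100% = wells lacking PAFAH2 protein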
pPAFAH inh = pPAFAH enzyme inhibitors, primary screen, biochemical, fluorescence polarization, human; Platelet-activating factor acetylhydrolase (Homo sapiens), Q13093; recombinant pPAFAH, FP-rhodamine probe fluorescence polarization; inhibition, % at 3.39 µM; 1.5% of 330,000 active;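 active = inhibition above the mean inhibition across the screen plus 3 SD, cut at about 25% in these data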;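 note: inhibitors block binding of the rhodamine activity-based probe so polarization drops; 0% = enzyme with DMSO and 100% = wells lacking pPAFAH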
PAFAH1B2 inh = PAFAH1B2 enzyme inhibitors, primary screen, biochemical, fluorescence polarization, human | Platelet-activating factor acetylhydrolase IB subunit alpha2 (Homo sapiens), P68402 | recombinant PAFAH1B2, FP-rhodamine activity probe | inhibition, % at 3.39 µM | 1.2% of 340,000 active;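 active = inhibition above the mean of all tested compounds plus 3 SD, cut at about 24% in these data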;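 note: 0% = enzyme with DMSO and 100% = wells lacking PAFAH1B2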
Target sequence (P68402 whole entry, looked up): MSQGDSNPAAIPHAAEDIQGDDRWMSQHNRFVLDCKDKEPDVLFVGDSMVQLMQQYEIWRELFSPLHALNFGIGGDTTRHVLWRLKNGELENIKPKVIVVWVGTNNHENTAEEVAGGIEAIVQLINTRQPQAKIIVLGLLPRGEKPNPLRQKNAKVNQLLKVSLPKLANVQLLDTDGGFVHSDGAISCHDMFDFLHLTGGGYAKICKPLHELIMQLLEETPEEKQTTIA
Fam108B counter = mouse Fam108B serine hydrolase inhibitors, primary screen, counter-screen for RBBP9 inhibitor project, biochemical, fluorescence polarization; 0.33% of 300,000 active; inhibition, % at 9.51 µM; AID 1947, 2009; recombinant Fam108B, FP-Rh probe fluorescence polarization;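 active = inhibition above the screen mean inhibition plus 3 SD, computed separately per campaign, cut at about 18% in these data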;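 note: inhibitors lower polarization as less probe binds the enzyme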
PME-1 primary = PME-1 inhibitors via competitive probe labeling, primary screen, biochemical, fluorescence polarization, FP-Rh probe, HTS. Protein phosphatase methylesterase 1 (Homo sapiens), Q9Y570. recombinant PME-1. inhibition, % at 5.9 µM. 0.53% of 320,000 active. AID 2130, 2009;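 active = inhibition above the campaign mean of all compounds plus 3 SD, cut at about 26% in these data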;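 note: competitive labeling of PME-1 active site by serine hydrolase directed probe; 0% = PME-1 with DMSO and 100% = wells lacking PME-1 enzyme; inhibitors block probe labeling so polarization falls and inhibition rises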
Target sequence (Q9Y570 whole entry, looked up): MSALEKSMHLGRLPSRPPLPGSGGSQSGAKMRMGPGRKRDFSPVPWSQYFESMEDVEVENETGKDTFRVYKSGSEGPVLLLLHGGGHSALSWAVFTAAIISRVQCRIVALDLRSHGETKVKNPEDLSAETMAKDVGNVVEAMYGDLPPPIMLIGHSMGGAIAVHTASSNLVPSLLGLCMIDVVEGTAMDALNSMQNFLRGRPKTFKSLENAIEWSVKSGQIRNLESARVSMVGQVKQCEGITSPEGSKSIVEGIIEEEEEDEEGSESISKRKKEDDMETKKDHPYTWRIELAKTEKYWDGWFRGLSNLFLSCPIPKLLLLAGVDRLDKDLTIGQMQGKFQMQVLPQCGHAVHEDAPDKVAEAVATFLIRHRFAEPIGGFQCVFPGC
An asterisk follows results filed as active; x = no result shown. Compounds with a hit are over-represented: about 2.8% of the library has one in this group of screens.

SMILES	PAFAH1B3 FP inh	PAFAH2 FP inh	pPAFAH inh	PAFAH1B2 inh	Fam108B counter	PME-1 primary
Cc1snc(SCc2ccc(Cl)cc2)c1C#N	3	-2	8	28*	-6	-3
CC(C)c1nnc(NC(=O)CC23CC4CC(CC(C4)C2)C3)s1	2	1	-4	21	-1	-4
O=c1c2cc3c(cc2[nH]c(=S)n1Cc1ccco1)OCO3	7	4	1	1	0	0
O=C(O)c1[nH]c2ccc(Br)cc2c1CCN1C(=O)c2cccc([N+](=O)[O-])c2C1=O	2	5	12	53*	4	5
CCOC(=O)c1sc(NC(=O)Nc2cccc(Cl)c2)cc1C	17	-17	-8	-1	25*	13
COc1ccc(NC(=O)CN(C)C(=O)c2cccc(S(=O)(=O)Nc3ccc(OC)cc3)c2)cc1	1	5	32*	-1	0	3
Cc1ccc(SCC(=O)OCn2nnc3ccccc3c2=O)cc1C	6	-8	30*	6	-4	0
COC(=O)c1cc(NS(=O)(=O)c2ccc(N3CCOCC3)c([N+](=O)[O-])c2)cc(C(=O)OC)c1	5	5	5	-1	0	-1
CC(=O)CCn1cnc([N+](=O)[O-])n1	11	-7	0	3	0	-3
Cc1ccc(S(=O)(=O)N2CCN(C)CC2)cc1C	3	-5	-2	6	1	-6
Cc1onc(-c2ccccc2)c1C(=O)N1CCN(c2ncccc2C(F)(F)F)CC1	7	2	5	-5	-3	3
Nc1nnc(CC(=O)N/N=C/c2cc([N+](=O)[O-])cc(Br)c2O)s1	19	26	28*	25*	10	-3
COc1cc(SC)ccc1C(=O)OCC(=O)N1CCN(C(C)=O)CC1	0	-1	1	1	0	-5
CCOc1ccc(-c2cnc(NCc3cccc4ccccc34)n2CCOC)cc1	1	-4	19	0	8	4
O=C(COC(=O)c1ccc[n+]([O-])c1)Nc1ccc([N+](=O)[O-])cc1C(F)(F)F	1	9	1	7	x	x
CCC1=NN2C(=N)/C(=C\c3cccn3-c3ccc(C)c(C)c3)C(=O)N=C2S1	5	10	10	1	-5	-11
Cc1ccc(S(=O)(=O)N/N=C/c2cccn2-c2ccc(Cl)cc2)cc1	3	0	5	54*	2	3
COc1ccc2cc(C[C@@H]3CC[C@@H](CO)O3)ccc2c1	4	1	2	0	x	x
CC(OC(=O)c1ccc(-c2ccc(O)cc2)cc1)C(=O)NC1CCCCC1C (centres undefined)	-6	0	-9	0	-2	-2
CC(Sc1ccc(Br)cc1)C(N)=O (centres undefined)	4	6	5	37*	4	-4
CC1(C)CC(=O)C2=C(C1)N=C1c3ccccc3C(=O)C1C2c1ccc(Cl)cc1 (centres undefined)	7	6	20	8	8	14
O=C(CSCc1ccc(Cl)cc1)NCc1ccc2c(c1)OCO2	-4	-1	13	26*	3	6
Cc1cc(NC(=O)C23CC4CC(CC(C4)C2)C3)n[nH]1	6	5	-8	23	0	-13
Cc1ccc(C)c(S(=O)(=O)N2CCN(C(=O)/C=C/c3ccco3)CC2)c1	10	4	30*	0	x	12
O=C(OCC(=O)c1ccc(Cl)s1)c1cnccn1	2	8	26*	3	0	-7
SMILES	PAFAH1B3 FP inh	PAFAH2 FP inh	pPAFAH inh	PAFAH1B2 inh	Fam108B counter	PME-1 primary
O=C(COC(=O)c1ccc(O)cc1O)NC1CCS(=O)(=O)C1 (centres undefined)	0	9	1	0	5	-1
Cc1cc(Cl)ccc1OCC(=O)Nc1ccccc1NS(=O)(=O)c1cccs1	11	-3	33*	24	-4	19
CSCCC(NC(=O)c1ccccc1Cl)C(=O)N(C)CC(=O)Nc1ccc(N2CCOCC2)cc1 (centres undefined)	2	4	29*	5	0	4
CC(C)(C)c1ccc(OCCC(=O)OCC(=O)NCc2ccccc2)cc1	-1	0	26*	7	2	5
Cc1ccccc1CS(=O)(=O)Cc1ccc(C(=O)NCc2ccco2)o1	1	-3	25*	2	-1	5
CS(=O)(=O)c1cccc(-c2csc(N3CCC(C(N)=O)CC3)n2)c1	6	-8	6	4	x	3
CSc1nc2ccc(NS(=O)(=O)c3ccc4c(c3)OCCO4)cc2s1	4	-1	30*	0	-1	-5
CC(Oc1ccc(Cl)cc1)c1ccnn1S(=O)(=O)c1ccccc1 (centres undefined)	3	-4	15	51*	-2	-3
CC1CCCCC12NC(=O)N(CC(=O)N1CCN(C(=O)c3cccs3)CC1)C2=O (centres undefined)	7	-2	4	2	x	-9
S=C(Nc1ccccc1)N1CCOCCOCCN(C(=S)Nc2ccccc2)CCOCCOCC1	-4	-2	5	-4	0	-4
O=C1OC(c2ccco2)=N/C1=C\c1ccc(-c2cccc(C(F)(F)F)c2)o1	3	10	27*	1	4	0
COc1cc(S(=O)(=O)NCCc2ccc3c(c2)OCO3)ccc1-n1cnnn1	4	8	1	1	3	1
O=C(N[C@@H](Cc1ccc(Br)cc1)C(=O)O)OCC1c2ccccc2-c2ccccc21	-2	6	14	70*	-12	4
COc1ccc(NS(=O)(=O)c2cc(NC(=O)c3nc4nc(C)cc(C)n4n3)ccc2C)cc1	6	1	-6	-1	-3	2
COc1ccc2c(CC(=O)NCc3ccc4c(c3)OCO4)coc2c1	-13	-1	32*	3	-3	-7
CNS(=O)(=O)c1cc(C(=O)OCC(=O)NC2CCCc3ccccc32)ccc1Cl (centres undefined)	2	9	3	1	3	28*
Cc1ccc(N(C)C(=O)N2CCN(S(=O)(=O)c3ccc(C)cc3)CC2)cc1	1	0	4	1	4	-6
Cn1cccc1-c1cc(C(=O)N/N=C/c2cc(Br)ccc2O)[nH]n1	8	0	30*	8	0	4
CC/C(=N\Nc1ccnc2cc(Cl)ccc12)c1ccc(O)cc1	9	-3	6	7	8	25
